Data reported in PubChem BioAssay.

assay: E. coli acrAB mutant growth effects, primary screen, E. coli filamentation inducers, strain DRC39, OD650, 24 h (AID 1178); conditions: higher = more signal, called active from +8 up or from −8 down;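 note: growth measured as culture turbidity by optical density at 650 nm; test concentration not given here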

z-score, inactive:
CN1C(=O)C2C=CC(C(O)c3ccc([N+](=O)[O-])cc3)N(Nc3ccccc3)C2C1=O (stereo unspecified) -0.987
C=CCNC(=O)[C@@H]1[C@H]2C(=O)O[C@H](c3ccccc3)[C@H](c3ccccc3)N2[C@H](c2ccc(OCCO)cc2)[C@@]12C(=O)Nc1ccc(C#CC3=CCCCC3)cc12 -0.972
O=C/C=C/c1ccc(-c2ccccc2)cc1 1.29
CCCCCCc1nc(Cc2cc(OC)c(OC)c(OC)c2)c(C)c2c1[Si](C(C)C)(C(C)C)OC2 1.4
[N-]=[N+]=Nc1ccccc1C[C@]1(C(=O)N2CCCCC2)N=C(c2ccc(OCCCO)cc2)O[C@H]1c1ccccc1 0.463
COc1ccc(C(O)C2C=CC3C(=O)N(C)C(=O)C3N2Nc2ccccc2)cc1 (stereo unspecified) -0.386
COc1ccc(C(=O)Nc2ccc(CN3C(=O)[C@]4(O[C@H](CC(=O)N(CCO)Cc5ccccc5)[C@@H]([Si](C)(C)c5ccc(OC)cc5)[C@@H]4C)c4ccccc43)cc2)cc1 -0.225
C=C(COC)C(=O)CC[C@@H](OC(=O)c1ccccc1-c1ccccc1C(=O)O)c1ccccc1OCCO 0.0796
C=C1C(=O)C=C2CN(C(=O)c3ccccc3)[C@@](Cc3ccc(F)cc3)(C(=O)OC)[C@@H]12 0.322
C=CCOC(=O)[C@@H]1[C@H]2C(=O)O[C@H](c3ccccc3)[C@H](c3ccccc3)N2[C@H](c2ccc(OCCOC(=O)[C@H]3C[C@H]4C(=O)N[C@@H](CCCCN(C)C)C(=O)N4[C@H]3c3cccc(OCCO)c3)cc2)[C@@]12C(=O)Nc1ccccc12 0.292
COCCCNC(=O)[C@@]1(Cc2ccccc2I)c2ccccc2C(=O)N(Cc2ccccc2OC)[C@H]1c1ccc(CO)cc1 -0.033
COCCCNC(=O)[C@@]1(Cc2ccccc2I)c2ccccc2C(=O)N(C2CCCCC2)[C@H]1c1ccc(CO)cc1 0.319
O=C1C2C=CC(C(O)C3CCCCC3)N(Nc3ccccc3F)C2C(=O)N1c1ccccc1 (stereo unspecified) 0.221
COC(=O)C1(CC(C)C)C=C2C(=C(C)C(=O)C2C)CN1 (stereo unspecified) -0.43
CCOC(=O)C=C1C[C@@H](c2cccc([N+](=O)[O-])c2)O[C@@H](c2cccc([N+](=O)[O-])c2)O1 -0.402
CC(C)Cc1ccc(CN2CC[C@@H](NC(=O)c3ccccc3)C2)cc1 0.295
COc1ccc(CCNC(=O)[C@@]2(c3ccc([N+](=O)[O-])cc3)CC(=O)N(C3CCCCC3)[C@@H]2c2ccc(CO)cc2I)cc1 0.359
COC(=O)[C@]1(Cc2ccccc2N=[N+]=[N-])N=C(c2ccc(OCCCO)cc2)O[C@@H]1c1ccccc1CN=[N+]=[N-] -0.307
C=C(C(=O)CC[C@@H](OC(=O)c1ccccc1-c1ccccc1C(=O)O)c1ccc(OCCO)cc1)C(C)C -0.166
CC(C)[Si]1(C(C)C)OCc2cc(-c3ccc(-c4ccc(Cl)c(Cl)c4)o3)nc(-c3ccc(Oc4ccccc4)cc3)c21 0.223
O=C1C2C=CC(C(O)c3ccccn3)N(Nc3ccc([N+](=O)[O-])cc3)C2C(=O)N1c1ccccc1 (stereo unspecified) -0.63
O=C1OC[C@@H](c2ccccc2)n2cc(/C=C/c3ccccc3)cc21 -0.0891
CC[C@@H](O[Si](C#C[Si](C(C)C)(C(C)C)C(C)C)(C(C)C)C(C)C)c1cn([C@H](C)c2ccccc2)nn1 -0.263
O=C1OCCC/C=C\[C@H]2OC34C=CCN(Cc5ccccc5)C(=O)[C@H]3N(CCO)C(=O)[C@@H]4C12 (stereo partly specified) 1.68
COc1ccc(C(=O)Nc2cccc(CN3C(=O)[C@]4(O[C@H](CC(=O)N(CCO)Cc5ccccc5)[C@@H]([Si](C)(C)c5ccc(OC)cc5)[C@@H]4C)c4ccccc43)c2)cc1 1.46
COC(=O)[C@@]1(Cc2ccc(F)cc2)[C@H]2c3cc(C(=O)N4CCCC4)n(CCc4c[nH]c5cc(F)ccc45)c3C[C@H]2CN1C(=O)c1ccccc1 -0.426
